Data: the supplement of paper PMC6555819

What was measured:
Test in all cases: PBM binding z-score (relative to random genomic background probes); higher = stronger binding; sequences stand for … in GC…GCGATTGACAGCGTAGAATGAAGG
[1] = tested on: FXR:RXRa (NR concentration 270 nM, RXRa partner concentration 90 nM)
In short: (§1)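 Binding z-scores take random background probes as their reference. They come from custom Agilent 4×180K protein-binding microarrays incubated 1 h with ligand-free nuclear receptor dimers, with antibodies against each partner (one per run) detecting binding. Scanned fluorescence was regression-normalized.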

[2] = tested on: LXRa:RXRa (NR concentration 270 nM, RXRa partner concentration 90 nM)
In short: as §1

[3] = tested on: LXRa homodimer (NR concentration 270 nM)
In short: as §1

[4] = tested on: LXRb:RXRa (NR concentration 270 nM, RXRa partner concentration 90 nM)
In short: as §1

[5] = tested on: LXRb homodimer (NR concentration 270 nM)
In short: as §1

[6] = tested on: PPARa:RXRa (NR concentration 270 nM, RXRa partner concentration 90 nM)
In short: as §1

[7] = tested on: PPARg:RXRa (NR concentration 180 nM, RXRa partner concentration 90 nM)
In short: as §1

[8] = tested on: PPARg:RXRa 270nM:90nM, anti-RXR (NR concentration 270 nM, RXRa partner concentration 90 nM)
In short: as §1

[9] = tested on: PPARg:RXRa 30nM:10nM, anti-RXR (NR concentration 30 nM, RXRa partner concentration 10 nM)
In short: as §1

[10] = tested on: PPARg:RXRa 90nM:30nM, anti-RXR (NR concentration 90 nM, RXRa partner concentration 30 nM)
In short: as §1

[11] = tested on: PPARg:RXRa DBDmut IVT, anti-RXR (DBD mutation: RXRa K156A/R161A, NR concentration 270 nM, RXRa partner concentration 90 nM)
In short: as §1

[12] = tested on: PPARg:RXRa IVT, anti-PPARg (NR concentration 270 nM, RXRa partner concentration 90 nM)
In short: as §1

[13] = tested on: PPARg DBDmut:RXRa IVT, anti-PPARg (DBD mutation: PPARg1 K132A/R137A, NR concentration 270 nM, RXRa partner concentration 90 nM)
In short: as §1

[14] = tested on: PPARg DBDmut IVT, anti-PPARg (DBD mutation: PPARg1 K132A/R137A, NR concentration 270 nM)
In short: as §1

[15] = tested on: PPARg homodimer (NR concentration 180 nM)
In short: as §1

[16] = tested on: PXR:RXRa (NR concentration 270 nM, RXRa partner concentration 90 nM)
In short: as §1

[17] = tested on: PXR homodimer (NR concentration 270 nM)
In short: as §1

[18] = tested on: RARa:RXR (NR concentration 270 nM, RXRa partner concentration 90 nM)
In short: as §1

[19] = tested on: RARa homodimer (NR concentration 270 nM)
In short: as §1

[20] = tested on: RARb:RXRa (NR concentration 270 nM, RXRa partner concentration 90 nM)
In short: as §1

Sequence | PBM binding z-score [1] | PBM binding z-score [2] | PBM binding z-score [3] | PBM binding z-score [4] | PBM binding z-score [5] | PBM binding z-score [6] | PBM binding z-score [7] | PBM binding z-score [8] | PBM binding z-score [9] | PBM binding z-score [10] | PBM binding z-score [11] | PBM binding z-score [12] | PBM binding z-score [13] | PBM binding z-score [14] | PBM binding z-score [15] | PBM binding z-score [16] | PBM binding z-score [17] | PBM binding z-score [18] | PBM binding z-score [19] | PBM binding z-score [20]
GCTAGCAGGCCATTTGGGTCATTCAATGACGGGC | 0.317 | 0.0338 | -0.598 | 0.324 | -1.08 | 1.47 | 0.533 | 0.233 | -0.872 | -0.17 | 2.06 | 2.04 | -1.48 | -1.11 | -0.184 | 0.822 | 0.976 | 0.854 | -0.862 | 1.28
CCTGCTGGGCCATCAGGTCATTGATATCAACGTT | 1.15 | 0.86 | 0.504 | 1.18 | -0.89 | 1.73 | 0.432 | 1.06 | -0.123 | 0.467 | 1.27 | 1.52 | -0.402 | -0.46 | 0.175 | 1.55 | 0.128 | 1.83 | -0.97 | 2.02
TTACTAAGGTGAAAGGTCGTTGATGCACGCCTTG | 4.62 | 4.06 | 0.805 | 3.47 | -0.065 | 5.91 | 9.26 | 8.57 | 8.09 | 9.29 | 4.24 | 5.63 | 1.41 | 1.35 | 2.47 | 4.61 | 0.84 | 6.79 | 0.463 | 3.51
CCTCGGAGGACCGAAGGTCAGAGCTGTCCGCTTT | 0.789 | 1.42 | -0.056 | 0.863 | -1.03 | 1.61 | -0.382 | 1.16 | -0.716 | 0.325 | -0.463 | -0.175 | -1.41 | -1.98 | 0.693 | 1.16 | -0.615 | 1.55 | -0.211 | 2.2
CCTCGGAGGACAACAGGAGGTCAGAGCTGCCAGA | 1.12 | 2.26 | 1.95 | 1.36 | -0.474 | 1.99 | 0.527 | 0.477 | -0.553 | 0.529 | 0.299 | 0.564 | -0.994 | -1.03 | 1.72 | 2.02 | 0.105 | 2.3 | 0.364 | 2.84
GATACAGGGTCAGCTAGATGCCAGAGTATGGAAA | 5.08 | 2.66 | -0.125 | 2.53 | -0.514 | 4.79 | 4.08 | 3.48 | 0.884 | 2.4 | 1.35 | 2.42 | 0.251 | 0.266 | 3.16 | 2.14 | -0.221 | 3.4 | 0.348 | 3.98
CGAACTAGGTCAGACCAGGACAGTGAAGGATGAT | 1.62 | 1.04 | -0.304 | 0.246 | -0.517 | 3.36 | 6.07 | 5.08 | 2.19 | 3.95 | 7.38 | 7.63 | 1.83 | 0.713 | 0.868 | 1.61 | -0.171 | 1.37 | -0.466 | 3.2
TCATATATGTAAACAGGTGAAAGTCCGTAAGTTA | 0.999 | 1.09 | 0.211 | 1.51 | 0.115 | 1.84 | 1.67 | 2.97 | 3.81 | 3.19 | 2.85 | 1.7 | 1.25 | 1.22 | 0.985 | 1.08 | 0.358 | 1.24 | 0.262 | 0.572
ACTAGCAGGACAAGTTTGGGTCACTCAAACAAAG | 0.14 | 0.146 | -0.00824 | 0.621 | -0.0447 | 1.36 | 0.27 | 0.0968 | -0.0869 | -0.0203 | 0.129 | 0.867 | 0.113 | -0.22 | 0.596 | 0.911 | -0.116 | 1.47 | -0.279 | 1.7
ATCTCTAGGTAAATTTCAGTGAAAGATCGATAGA | 0.175 | 0.31 | 0.359 | 0.199 | 0.934 | 0.102 | 0.408 | 0.671 | 0.581 | 0.833 | 1.2 | 1.5 | 1.22 | 1.58 | 0.671 | 0.0865 | 0.265 | 0.745 | 1.29 | -0.125
CCTAGTTGGTCAGGAGCTCACACACCGGATATGA | -0.0186 | -0.0451 | 0.119 | -0.266 | 0.143 | -0.0186 | 0.636 | 0.361 | -0.291 | -0.0665 | 0.512 | 0.377 | 0.181 | -0.1 | 0.317 | -0.386 | -0.151 | -0.201 | 0.575 | 0.469
CCTCGGAGGACAGAAGGTCAGAGCAGTCCGCTTT | 1.47 | 1.7 | 0.116 | 1.25 | -0.798 | 2.04 | 0.114 | 0.948 | -0.57 | 0.201 | 0.416 | 0.276 | -1.6 | -1.82 | 1.18 | 2.83 | -0.373 | 2.41 | 0.42 | 3.25
CCTTACGGGTCACTCCAGGTTATAACATCGGAGT | 4.88 | 7.46 | 2.11 | 5.8 | 0.0817 | 4.74 | 3.9 | 3.91 | 1.29 | 2.8 | 2.06 | 3.72 | 1.23 | 0.622 | 1.05 | 4.66 | 0.462 | 3.51 | -0.23 | 3.67
CAAACTACGTCACGAAAGGTCAAAGTCGAATGAC | 5.17 | 6.32 | 6.22 | 5.7 | 2.44 | 5.11 | 3.01 | 4.1 | 1.58 | 3 | 0.398 | 2.49 | 1.4 | 1.92 | 3.68 | 5.52 | 1.91 | 6.35 | 2.63 | 4.43
ACTTGCAGGCCAAGTTTGGGTCACTCAAACAAAG | 0.638 | 0.231 | -0.189 | 1.11 | -0.0882 | 1.87 | 0.148 | 0.667 | -0.561 | 0.0704 | 2.37 | 1.92 | 0.338 | 0.0722 | 0.632 | 0.858 | -0.0999 | 1.61 | -0.63 | 2.05
ACTAGCAGGCCAAGTTTGGGTCATTCAAACAAAG | 0.394 | 0.425 | -0.172 | 0.818 | -0.545 | 1.8 | 0.0288 | 0.215 | -0.284 | -0.177 | 0.974 | 1.1 | -0.68 | -0.939 | 0.745 | 1.08 | -0.0146 | 1.73 | -0.276 | 1.69
CCTATTAGTTGACTATAAGGGCAACCGAAGCTCG | 0.392 | 0.149 | 0.0612 | 0.294 | 0.219 | 0.121 | 0.445 | 0.0483 | 0.0994 | -0.284 | 0.032 | 0.399 | 0.358 | 0.398 | 0.891 | 0.229 | 0.676 | 0.501 | 1.22 | 1.25
TTACCGAGGTGAGCTGAGGTCGTTGATCCAACTC | 1.71 | 1.73 | -0.575 | 1.16 | -0.881 | 2.03 | 0.345 | 0.915 | -0.318 | 0.221 | 1.35 | 2.15 | 0.433 | -0.145 | -0.159 | 5.27 | 0.0419 | 2.36 | -0.912 | 1.76
